# Measured values taken from PubChem BioAssay (NCATS).
# Several values for one entry are separate records, joined by “and”; a condition that tells them apart may be missing. Equal values may be shown once. Results filed as inconclusive are left out. Where a call stands in place of a potency, no number is given. Some structures have more than one record in an assay (separate samples or runs), and their calls can disagree. Activity calls are given as the source filed them. Unless noted, calls follow the shape of the dose curve; as a rule, active = well fitted curve in the direction sought with a large enough effect; inconclusive = small, poorly fitted or top-dose-only effect, or another doubt; inactive = no such curve, though single readings can be large; an effect the other way counts as inactive or inconclusive.
# Experiments:
# [1] = test system: Zika virus NS2B-NS3 protease; experiment: Primary screen GU AMC qHTS for Zika virus inhibitors (AID 1347154); also: nearly all actives have a fitted effect of over 70% in size
# Outline: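 Unlinked Zika NS2B hydrophilic domain–NS3 protease complex at 25 nM in 10 mM Tris-HCl pH 8.0, 0.01% Tween 20, with an AMC peptide substrate. Fluorescence change (340/450 nm) over 15 min at room temperature, normalized to controls, fitted to 4-parameter Hill.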
# [2] = Primary qHTS for small molecule stabilizers of the endoplasmic reticulum resident proteome: Secreted ER Calcium Modulated Protein (SERCaMP) assay (AID 1508630)
# Outline: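 The SH-SY5Y reporter protocol was run at 3 concentrations up to 38.3 uM (primary) or 11 concentrations (follow-up): 16 h compound, 100 nM thapsigargin for 4 h, then extracellular luciferase luminescence.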
# [3] = Confirmatory qHTS for small molecule stabilizers of the endoplasmic reticulum resident proteome: Secreted ER Calcium Modulated Protein (SERCaMP) assay (AID 1508628); also: nearly all actives have a fitted effect of over 40% in size; also: potency is read from the fitted curve at half-maximal effect
# Outline: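 Reporter secretion upon ER calcium depletion (100 nM thapsigargin, 4 h, 37C) is measured as medium luminescence with coelenterazine, after 16 h compound pretreatment of SH-SY5Y-GLuc-SERCaMP cells; primary at three concentrations up to 38.3 uM, follow-up at 11 (up to 76.6 uM).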
# [4] = molecular target: Cytochrome P450 1A2 (Homo sapiens) (UniProt P05177); experiment: p450-cyp1a2 (AID 410; calls by dose curve; also: potency is read from the fitted curve at half-maximal effect)
# Sequence of Cytochrome P450 1A2 (Homo sapiens) (P05177 whole entry, looked up): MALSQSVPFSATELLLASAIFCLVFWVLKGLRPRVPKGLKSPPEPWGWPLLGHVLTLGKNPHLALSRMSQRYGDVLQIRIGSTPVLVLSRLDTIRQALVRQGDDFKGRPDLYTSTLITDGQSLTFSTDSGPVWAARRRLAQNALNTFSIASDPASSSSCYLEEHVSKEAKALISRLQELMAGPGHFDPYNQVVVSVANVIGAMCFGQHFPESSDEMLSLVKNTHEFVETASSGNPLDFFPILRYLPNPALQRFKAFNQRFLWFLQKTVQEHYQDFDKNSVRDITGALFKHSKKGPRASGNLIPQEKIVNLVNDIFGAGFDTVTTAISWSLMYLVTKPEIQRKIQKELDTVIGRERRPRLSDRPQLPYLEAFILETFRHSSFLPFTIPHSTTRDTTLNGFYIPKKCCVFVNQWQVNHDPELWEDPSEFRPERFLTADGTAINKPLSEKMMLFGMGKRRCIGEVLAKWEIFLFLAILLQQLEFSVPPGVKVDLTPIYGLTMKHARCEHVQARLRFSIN
# Outline: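 Luminescent demethylation readout: Luciferin-ME (100uM, equal to Km) turned over by 20nM CYP1A2 for 60 min at room temperature after NADPH regeneration addition, following 10 min compound preincubation. Normalization used 57 uM furafylline as full inhibition.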
# [5] = molecular target: Glucocorticoid receptor (Homo sapiens) (UniProt P04150); experiment: GR-GFP Redistribution (AID 450;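 active = compounds whose dose series gives a full or clear partial fitted curve of increased nuclear translocation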; also: potency is read from the fitted curve at half-maximal effect); conditions: U2OS GR-GFP nuclear translocation, laser cytometry, 2 h
# Sequence of Glucocorticoid receptor (Homo sapiens) (P04150 whole entry, looked up, the tested form may be a part): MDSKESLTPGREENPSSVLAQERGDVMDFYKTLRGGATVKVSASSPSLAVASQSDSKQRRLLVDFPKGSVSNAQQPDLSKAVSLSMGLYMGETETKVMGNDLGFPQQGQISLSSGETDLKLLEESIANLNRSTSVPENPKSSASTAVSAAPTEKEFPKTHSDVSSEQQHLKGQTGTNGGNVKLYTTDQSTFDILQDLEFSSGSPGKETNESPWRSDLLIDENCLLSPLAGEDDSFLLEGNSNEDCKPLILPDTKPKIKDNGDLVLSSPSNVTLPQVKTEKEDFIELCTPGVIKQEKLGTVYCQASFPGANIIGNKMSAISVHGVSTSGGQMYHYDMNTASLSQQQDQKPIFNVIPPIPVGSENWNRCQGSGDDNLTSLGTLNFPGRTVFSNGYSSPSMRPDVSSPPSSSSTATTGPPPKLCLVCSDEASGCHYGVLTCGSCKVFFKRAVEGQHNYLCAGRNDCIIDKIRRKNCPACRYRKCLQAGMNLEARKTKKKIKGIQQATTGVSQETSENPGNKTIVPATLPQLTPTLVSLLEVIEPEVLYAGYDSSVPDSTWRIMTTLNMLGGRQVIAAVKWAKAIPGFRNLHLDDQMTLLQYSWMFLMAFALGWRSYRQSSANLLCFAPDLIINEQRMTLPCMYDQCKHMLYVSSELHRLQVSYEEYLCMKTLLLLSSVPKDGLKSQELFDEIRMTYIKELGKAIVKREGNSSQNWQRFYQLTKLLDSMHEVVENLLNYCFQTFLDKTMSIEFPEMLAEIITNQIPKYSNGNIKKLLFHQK
# [6] = molecular target: Glucocorticoid receptor (Homo sapiens) (UniProt P04150); experiment: GR-EFC Redistribution (AID 451; calls by dose curve; also: potency is read from the fitted curve at half-maximal effect); conditions: CHO-K1 GR-EFC translocation, beta-gal luminescence, 2 h
# Outline: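 CHO-K1 cells expressing nuclear EA and GR-ED fragments of b-gal; compounds titrated up to 46 uM final, 2 h at 37 C. GR nuclear translocation read as complemented b-gal luminescence after 1 h RT detection.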
# [7] = molecular target: Mitogen-activated protein kinase 10 (Mus musculus) (UniProt Q61831); experiment: JNK3 AlphaScreen Assay (AID 530; active = well fitted curve in either direction with a large enough effect, not every such curve was filed as active;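 also: kinase came from lysate of stimulated human HepG2 cells; signal reports phosphorylation of biotinylated GST-cJun 1-79 at Ser73 with 10 µM ATP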)
# Outline: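 Activity was read by AlphaScreen after JNK3-containing HepG2 lysate (cytokine pre-activated) phosphorylated biotinylated GST-cJun with 10 uM ATP at room temperature. Phospho-Ser73 cJun antibody with Protein-A acceptor beads provided detection.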
# [8] = molecular target: 3',5'-cyclic-AMP phosphodiesterase 4B (Homo sapiens) (UniProt Q07343); experiment: qHTS Assay for Inhibitors of PDE-IV (AID 607; active = well fitted activation curve with a large enough effect in the main read-out, with a control signal flat, not every such curve was filed as active)
# Sequence of 3',5'-cyclic-AMP phosphodiesterase 4B (Homo sapiens) (Q07343 whole entry, looked up): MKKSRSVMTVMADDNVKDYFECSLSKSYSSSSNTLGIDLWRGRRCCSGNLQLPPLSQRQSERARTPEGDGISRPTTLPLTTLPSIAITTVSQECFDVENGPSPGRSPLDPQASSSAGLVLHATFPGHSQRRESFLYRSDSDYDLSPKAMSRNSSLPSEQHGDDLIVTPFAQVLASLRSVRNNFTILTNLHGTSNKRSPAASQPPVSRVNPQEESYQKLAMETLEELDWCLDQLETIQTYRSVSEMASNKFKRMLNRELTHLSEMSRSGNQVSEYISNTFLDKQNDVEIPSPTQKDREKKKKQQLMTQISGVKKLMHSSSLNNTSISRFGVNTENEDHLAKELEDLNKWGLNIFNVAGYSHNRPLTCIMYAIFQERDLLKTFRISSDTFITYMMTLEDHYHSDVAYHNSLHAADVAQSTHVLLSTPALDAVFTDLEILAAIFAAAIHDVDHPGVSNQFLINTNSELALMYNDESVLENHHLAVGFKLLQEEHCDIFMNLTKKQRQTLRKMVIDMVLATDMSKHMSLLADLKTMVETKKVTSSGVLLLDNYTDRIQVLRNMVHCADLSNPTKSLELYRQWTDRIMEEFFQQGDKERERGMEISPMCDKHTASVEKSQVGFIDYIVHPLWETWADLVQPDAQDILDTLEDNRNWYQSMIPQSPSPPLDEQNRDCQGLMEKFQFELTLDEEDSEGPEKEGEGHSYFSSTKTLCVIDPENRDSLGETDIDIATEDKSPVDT
# Outline: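 The readout is membrane depolarisation from a cAMP-sensing CNG channel, detected with a potential dye at ex 535/em 590. Cells were HEK293-derived (endogenous PDE-IV) at 1000 cells/well, titrated up to 22.9 uM final.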
# [9] = molecular target: Cytochrome P450 3A4 (Homo sapiens) (UniProt P08684); experiment: qHTS Assay for Activators of Cytochrome P450 3A4 (AID 885); also: nearly all actives have a fitted effect of over 65% in size
# Sequence of Cytochrome P450 3A4 (Homo sapiens) (P08684 whole entry, looked up): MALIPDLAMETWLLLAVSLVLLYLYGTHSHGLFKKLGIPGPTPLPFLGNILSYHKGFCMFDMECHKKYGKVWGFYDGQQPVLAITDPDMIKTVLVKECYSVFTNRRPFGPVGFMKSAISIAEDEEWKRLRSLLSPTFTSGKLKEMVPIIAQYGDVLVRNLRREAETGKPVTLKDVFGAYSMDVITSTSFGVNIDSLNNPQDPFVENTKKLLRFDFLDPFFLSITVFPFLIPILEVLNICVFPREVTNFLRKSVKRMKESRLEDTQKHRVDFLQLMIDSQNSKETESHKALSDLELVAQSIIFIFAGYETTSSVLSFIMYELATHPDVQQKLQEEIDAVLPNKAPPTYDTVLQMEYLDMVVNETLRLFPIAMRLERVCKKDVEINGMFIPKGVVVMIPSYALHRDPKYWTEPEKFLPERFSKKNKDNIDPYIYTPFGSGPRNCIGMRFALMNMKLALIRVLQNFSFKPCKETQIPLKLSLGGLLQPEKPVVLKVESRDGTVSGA
# Outline: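 Activators are scored by enhanced luminescence from CYP3A4 conversion of luciferin-PPXE (25uM, equal to KM) to luciferin, after 60 min at RT with an NADPH-regenerating system.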
# [10] = molecular target: DNA dC->dU-editing enzyme APOBEC-3G (Homo sapiens) (UniProt Q9HC16); experiment: qHTS for inhibitors of Vif-A3G interactions: Validation (AID 588379)
# Sequence of DNA dC->dU-editing enzyme APOBEC-3G (Homo sapiens) (Q9HC16 whole entry, looked up): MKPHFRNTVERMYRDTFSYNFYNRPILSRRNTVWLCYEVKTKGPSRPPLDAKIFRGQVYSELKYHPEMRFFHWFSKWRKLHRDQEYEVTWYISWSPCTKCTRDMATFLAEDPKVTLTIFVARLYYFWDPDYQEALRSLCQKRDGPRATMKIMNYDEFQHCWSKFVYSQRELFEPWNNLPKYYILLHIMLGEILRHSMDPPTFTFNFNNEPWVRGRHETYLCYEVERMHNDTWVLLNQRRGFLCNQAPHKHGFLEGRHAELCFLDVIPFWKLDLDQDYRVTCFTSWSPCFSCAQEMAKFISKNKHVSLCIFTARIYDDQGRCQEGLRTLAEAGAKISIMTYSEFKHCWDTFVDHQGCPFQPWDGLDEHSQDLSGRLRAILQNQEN
# Outline: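 Yellow fluorescence (Ex 488, Em 500-530) of Vif-coexpressing HeLa A3G-eYFP cells, scanned by Acumen cytometer, reports blocked A3G degradation. Cells plated at 700/well overnight at 37 deg C before compound addition, then a further overnight compound incubation at 37 deg C.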
# [11] = AP1 Signaling Pathway (AID 357; active = well fitted curve in either direction with a large enough effect, not every such curve was filed as active;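 also: ME-180 reporter cells stimulated with EGF at its EC50 level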)
# Outline: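 In this screen, ME-180 cells in Opti-MEM with 0.5% dialyzed FBS received EC50 EGF and compound titrations for 5 h. AP-1 reporter beta-lactamase was detected via CCF4 ratio, giving AC50 for positive and negative modulators.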
# [12] = NFAT Signaling Pathway (AID 444; active = well fitted curve in either direction with a large enough effect, not every such curve was filed as active;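 also: carbachol stimulus at about its EC50 of 1 µM final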); conditions: Jurkat NFAT-bla M1, carbachol, beta-lactamase ratio, 5 h; at 38 µM (top of the series)
# Outline: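 Jurkat cells with NFAT-driven β-lactamase reporter and co-expressed M1 receptor, stimulated with carbachol (final 1 uM, ~EC50), compound titration, 5 h at 37 °C. CCF4 loaded 1 h at RT; 460/530 nm ratio gave %activity and AC50.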
# [13] = Stat Signaling Pathway (AID 446; active = well fitted curve in either direction with a large enough effect, not every such curve was filed as active;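 also: ME-180 cervical cancer cells given 40 pM IL-6 alongside compound; SIE-controlled beta-lactamase reporter measured as 460/530 nm FRET emission ratio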)
# Outline: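 Emission at 460 and 530 nm (excitation 405 nm) reports SIE-controlled beta-lactamase in ME-180 cells. Cells received compound with 40 pM IL-6 for 5 hrs at 37 C; data scaled between 300 pM IL-6 and 125 nM JAK-inhibitor controls.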
# [14] = molecular target: Cytochrome P450 2D6 (Homo sapiens) (UniProt P10635); experiment: qHTS Assay for Inhibitors and Substrates of Cytochrome P450 2D6 (AID 891); also: potency is read from the fitted curve at half-maximal effect; nearly all actives have a fitted effect of over 60% in size
# Sequence of Cytochrome P450 2D6 (Homo sapiens) (P10635 whole entry, looked up): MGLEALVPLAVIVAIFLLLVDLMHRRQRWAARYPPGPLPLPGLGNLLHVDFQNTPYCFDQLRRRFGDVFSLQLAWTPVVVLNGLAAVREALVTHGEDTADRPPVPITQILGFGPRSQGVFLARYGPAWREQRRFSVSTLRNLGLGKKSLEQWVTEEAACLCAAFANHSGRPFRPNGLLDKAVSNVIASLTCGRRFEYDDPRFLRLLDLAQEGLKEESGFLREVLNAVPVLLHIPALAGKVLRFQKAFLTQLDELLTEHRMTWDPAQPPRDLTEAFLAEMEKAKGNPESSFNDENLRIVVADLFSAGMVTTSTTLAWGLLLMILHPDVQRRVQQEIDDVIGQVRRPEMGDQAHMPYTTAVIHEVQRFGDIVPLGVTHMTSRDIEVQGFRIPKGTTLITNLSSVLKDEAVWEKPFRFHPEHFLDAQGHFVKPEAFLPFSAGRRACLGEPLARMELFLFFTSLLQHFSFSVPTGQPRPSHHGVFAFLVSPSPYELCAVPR
# Outline: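 Luminescent read-out of luciferin formed by 5 nM human CYP2D6 demethylating 30 uM Luciferin-ME EGE (Km level) over 60 min at room temperature after NADPH regeneration addition. Data normalized to full inhibition by 1.43 uM quinidine.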
# [15] = qHTS Assay for Identification of Small Molecule Antagonists for NFkB Signaling Pathway (AID 895; active = well fitted inhibition curve with a large enough effect in the signal ratio, with a control signal flat, not every such curve was filed as active; the % refers to the signal ratio)
# Outline: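 ME-180 NFkB-bla cells (beta-lactamase under NFkB response element), plated overnight, treated with compound then 10 pM TNF alpha (about EC50) for 5 hrs at 37 C. LiveBLAzer FRET read at 460/530 nm emission, 405 nm excitation.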
# [16] = molecular target: Muscarinic acetylcholine receptor M1 (Rattus norvegicus) (UniProt P08482); experiment: qHTS Assay for Antagonists of Acetylcholine Muscarinic M1 Receptor: Measurement of IP-One Response (AID 944); also: nearly all actives have a fitted effect of over 75% in size
# Sequence of Muscarinic acetylcholine receptor M1 (Rattus norvegicus) (P08482 whole entry, looked up): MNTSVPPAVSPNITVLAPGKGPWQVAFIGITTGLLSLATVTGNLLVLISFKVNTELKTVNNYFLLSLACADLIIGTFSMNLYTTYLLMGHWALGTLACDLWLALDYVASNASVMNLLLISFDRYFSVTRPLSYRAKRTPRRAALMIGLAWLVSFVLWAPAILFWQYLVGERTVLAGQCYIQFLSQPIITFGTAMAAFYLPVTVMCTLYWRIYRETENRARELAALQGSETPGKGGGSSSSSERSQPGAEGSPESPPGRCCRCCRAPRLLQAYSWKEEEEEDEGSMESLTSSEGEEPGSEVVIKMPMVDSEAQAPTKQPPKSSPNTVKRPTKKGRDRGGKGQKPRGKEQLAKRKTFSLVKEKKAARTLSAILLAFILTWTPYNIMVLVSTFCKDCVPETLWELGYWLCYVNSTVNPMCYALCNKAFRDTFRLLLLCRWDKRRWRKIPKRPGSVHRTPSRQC
# Outline: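 IP1 accumulation measured via TR-FRET between d2-IP1 and Eu-cryptate anti-IP1 antibody after carbachol (200 nM, EC80) stimulation for 30 min; rat M1-transfected CHO cells received compound 10 min before agonist.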
# [17] = molecular target: Pyruvate kinase (Leishmania mexicana) (UniProt Q27686); experiment: qHTS Validation Assay for Inhibitors of Leishmania Mexicana Pyruvate Kinase (AID 945)
# Outline: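 The enzyme is a highly purified E451W mutant of LmPYK used at 0.2 nM. It converts 0.5 mM PEP and 0.1 mM ADP over 1 h at room temperature; product ATP is quantified by luciferase luminescence relative to DMSO controls.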
# [18] = molecular target: Pyruvate kinase PKM (Homo sapiens) (UniProt P14618); experiment: qHTS Assay for Activators of Human Muscle Pyruvate Kinase (AID 954; active = well fitted curve in the direction sought with a large enough effect, not every such curve was filed as active)
# Sequence of Pyruvate kinase PKM (Homo sapiens) (P14618 whole entry, looked up): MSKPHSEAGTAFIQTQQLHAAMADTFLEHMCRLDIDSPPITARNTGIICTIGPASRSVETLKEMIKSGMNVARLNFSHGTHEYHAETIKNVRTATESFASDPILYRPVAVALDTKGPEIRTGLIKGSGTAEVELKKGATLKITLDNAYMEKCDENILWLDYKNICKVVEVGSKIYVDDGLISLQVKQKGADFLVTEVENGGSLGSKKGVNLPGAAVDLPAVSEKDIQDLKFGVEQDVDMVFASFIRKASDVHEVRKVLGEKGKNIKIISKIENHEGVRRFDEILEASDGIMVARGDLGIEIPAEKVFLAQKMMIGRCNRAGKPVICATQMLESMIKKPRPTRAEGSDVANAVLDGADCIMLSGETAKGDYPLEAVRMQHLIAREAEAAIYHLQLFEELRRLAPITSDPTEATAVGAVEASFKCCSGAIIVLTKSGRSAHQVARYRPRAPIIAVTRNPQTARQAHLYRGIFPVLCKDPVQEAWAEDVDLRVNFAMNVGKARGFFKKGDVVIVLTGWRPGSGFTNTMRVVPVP
# Outline: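 PKM2, human, >95% pure, 0.1 nM; PEP 0.5 mM (Km), ADP 0.1 mM; 50 mM imidazole pH 7.2, 50 mM KCl, 0.01% Tween 20, 0.05% BSA; 1 h RT; luciferase luminescence readout.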
# [19] = molecular target: Alpha-galactosidase (Coffea arabica) (UniProt Q42656); experiment: Counterscreen for Glucocerebrosidase Inhibitors: qHTS Assay for Coffee Bean alpha-Galactosidase at pH 4.5 (AID 957)
# Sequence of Alpha-galactosidase (Coffea arabica) (Q42656 whole entry, looked up): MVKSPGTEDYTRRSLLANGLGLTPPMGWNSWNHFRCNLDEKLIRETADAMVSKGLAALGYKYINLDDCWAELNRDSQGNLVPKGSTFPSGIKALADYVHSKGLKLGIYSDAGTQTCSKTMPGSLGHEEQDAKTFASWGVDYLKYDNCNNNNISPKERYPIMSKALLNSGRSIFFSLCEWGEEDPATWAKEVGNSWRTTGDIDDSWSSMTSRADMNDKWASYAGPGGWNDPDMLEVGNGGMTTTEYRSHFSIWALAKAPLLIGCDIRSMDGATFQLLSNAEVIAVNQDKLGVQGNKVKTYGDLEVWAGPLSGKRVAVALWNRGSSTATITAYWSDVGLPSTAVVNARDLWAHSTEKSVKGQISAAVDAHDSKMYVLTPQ
# Outline: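 Fluorogenic qHTS at pH 4.5 (citrate buffer with Tween-20): 2 nM enzyme, 80 uM 4-MU-alpha-galactoside substrate, compound titrated 0.7 nM to 77 uM, 20 min room temperature. Glycine/NaOH stop; 4-MU read Ex 365/Em 440; Hill-equation AC50 against no-enzyme and enzyme controls.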
# [20] = molecular target: Alpha-galactosidase A (Homo sapiens) (UniProt P06280); experiment: Counterscreen for Glucocerebrosidase Inhibitors: qHTS Assay for Human alpha-Galactosidase at pH 4.5 (AID 992)
# Outline: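 Fluorogenic 4-MU alpha-D-galactoside (80 uM) hydrolysis, 2 nM enzyme, pH 4.5 citrate buffer + 0.005% Tween-20; 20 min RT; NaOH/glycine pH 10 stop; Ex365/Em440. Compounds titrated 0.7 nM–77 uM; Hill-equation AC50.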
# [21] = molecular target: alpha-glucosidase (Oryza sativa, rice) (UniProt Q653V4); experiment: Counterscreen for Glucocerebrosidase Inhibitors: qHTS Assay for Rice alpha-Glucosidase at pH 5.0 (AID 997)
# Outline: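 Endpoint fluorogenic assay at pH 5.0: compounds (0.7 nM to 77 uM) titrated against 4 nM rice enzyme and 400 uM 4-MU-alpha-glucoside for 20 min at room temperature; NaOH/glycine stop, read ex 365/em 440 nm, Hill-fitted AC50.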
# [22] = molecular target: Alpha-galactosidase (Coffea arabica) (UniProt Q42656); experiment: Counterscreen for Glucocerebrosidase Inhibitors: qHTS Assay for Coffee Bean alpha-Galactosidase at pH 5.9 (AID 998)
# Outline: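 Enzyme 2 nM + cpd (0.7 nM–77 uM titration) + 4-MU-alpha-Gal 80 uM, pH 5.9 citrate/Tween-20, RT 20 min, NaOH/glycine stop pH 10, fluor 365/440. Normalized to no-enzyme and full-activity controls; Hill-fit AC50.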
# [23] = Counterscreen qHTS for small molecule stabilizers of the endoplasmic reticulum resident proteome: GLuc-NoTag assay (AID 1508627)
# Outline: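 Counterscreen line: SH-SY5Y-GLuc-NoTag. Seed, 5 h; compound, 19 h; thapsigargin 100 nM, 4 h; 37C/5% CO2. Readout: secreted GLuc luminescence, coelenterazine 0.07x final, no lysis.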
smiles,measurement,setting,value
NCCc1cccc(O)c1,Potency,[1],inactive
same,Potency,[2],inactive
C[C@]12CCC3C(CC[C@H]4C[C@H](O)CC[C@]34C)[C@@H]1CC[C@@H]2C(=O)CO (stereo partly specified),Potency,[1],inactive
same,Potency,[2],inactive
CCC(Oc1ccc(Cl)cc1)C(=O)OC1CC2CCC(C1)N2C (stereo unspecified),Potency,[1],inactive
same,Potency,[3],8.91 µM (active)
Oc1ccc2c3c1O[C@H]1c4c(c5ccccc5n4Cc4ccccc4)C[C@]4(O)[C@H](C2)N(CC2CC2)CC[C@@]314,Potency,[4],31.6 µM (active)
same,Potency,[5],> 46 µM (inactive)
same,Potency,[6],> 46 µM (inactive)
same,outcome,[7],inactive
same,Potency,[8],inactive
same,Potency,[9],inactive
same,Potency,[10],inactive
same,Potency,[1],inactive
same,Potency,[3],inactive
Oc1ccc2c3c1O[C@H]1c4[nH]c5ccccc5c4C[C@]4(O)[C@H](C2)N(CC2CC2)CC[C@@]314,outcome,[11],inactive
same,Potency,[4],inactive and 39.8 µM (active)
same,"activity change, negative = inhibition",[12],3.02% (inactive)
same,outcome,[13],inactive
same,Potency,[5],> 46 µM (inactive)
same,Potency,[6],> 46 µM (inactive)
same,outcome,[7],inactive
same,Potency,[8],inactive
same,Potency,[9],inactive
same,Potency,[14],2.51 µM (active) and 631 nM (active)
same,Potency,[15],inactive
same,Potency,[16],inactive
same,outcome,[17],inactive
same,outcome,[18],inactive
same,outcome,[19],inactive
same,outcome,[20],inactive
same,outcome,[21],inactive
same,outcome,[22],inactive
same,Potency,[10],inactive
same,Potency,[1],inactive
same,Potency,[23],inactive
